Most compounds without a hit are left out; they make up all but 31% or so of the library.
CYP2C9 activ: human CYP2C9 activators, primary screen, biochemical, luminescence. Cytochrome P450 2C9 (Homo sapiens), P11712. recombinant CYP2C9, luciferin-H conversion; stronger effect = higher value; factor 1 = untreated enzyme, 0 = blocked. activation factor at 5 µM. AID 1024, 2008. 1.4% of 96,000 active;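 active = activation factor of 2 or more for CYP2C9 at a 5 µM dose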;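 also: 0 = sulfaphenazole-blocked wells and 1 = vehicle-only wells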
CYP2C9 inh: blockers of cytochrome P450 2C9 activity – biochemical, luminescence, ADME assay, primary screen; P11712; CYP2C9 Supersomes, luciferin-H conversion; inhibition, % at 5 µM; 20% of 96,000 active;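 active = blocking of liver enzyme CYP2C9 beyond about 50% at 5 µM, limit read from the data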
PLAP act: PLAP enzyme activators, biochemical, luminescence, HTS | activation fold at 20 µM | purified PLAP enzyme, luminescent substrate read-out; stronger effect = higher value | Alkaline phosphatase, placental type (Homo sapiens), P05187 | 1.2% of 96,000 active; in the data active = activation fold above about 2
CYP2C19 inh: blockers of cytochrome P450 2C19 activity – biochemical, luminescence, ADME assay, primary screen. P33261. CYP2C19 Supersomes, luciferin-H EGE luminescence, 30 min. inhibition, % at 5 µM. 21% of 96,000 active. AID 778, 2007;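 active = CYP2C19 inhibition above a set limit at 5 µM in the primary screen, cut at about 50% in these data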;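 also: plate controls were negative control wells for no effect and 2.5 mM tranylcypromine positive control for full effect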
Target sequence (P33261 whole entry, looked up): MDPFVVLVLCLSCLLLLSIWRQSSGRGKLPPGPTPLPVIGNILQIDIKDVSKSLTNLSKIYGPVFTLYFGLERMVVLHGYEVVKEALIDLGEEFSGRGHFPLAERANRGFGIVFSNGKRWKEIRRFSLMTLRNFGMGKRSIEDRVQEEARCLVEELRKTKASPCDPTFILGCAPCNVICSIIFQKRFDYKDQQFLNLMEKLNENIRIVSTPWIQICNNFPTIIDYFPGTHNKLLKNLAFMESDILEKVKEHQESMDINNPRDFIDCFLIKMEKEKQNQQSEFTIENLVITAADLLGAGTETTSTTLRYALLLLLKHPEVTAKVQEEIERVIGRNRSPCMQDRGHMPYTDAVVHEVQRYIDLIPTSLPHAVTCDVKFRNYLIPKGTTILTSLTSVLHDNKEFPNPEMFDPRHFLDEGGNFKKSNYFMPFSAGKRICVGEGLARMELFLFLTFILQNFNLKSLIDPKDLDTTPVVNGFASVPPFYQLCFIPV
CYP2C19 act: human CYP2C19 activators, primary screen, biochemical, luminescence | Cytochrome P450 2C19 (Homo sapiens), P33261 | recombinant CYP2C19, luciferin-H EGE luminescence; stronger effect = higher value; 0 = fully inhibited enzyme, 1 = untreated enzyme | activation factor at 5 µM | 96,000 tested, under 10 active | AID 1025, 2008;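 active = activation factor of at least 2 at 5 µM in the primary screen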;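 also: 0 = wells with 2.5 mM tranylcypromine and 1 = vehicle-only wells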
* hit, by the source's call.

SMILES	CYP2C9 activ	CYP2C9 inh	PLAP act	CYP2C19 inh	CYP2C19 act
COc1ccc(N2CCN(CC(O)COc3ccc4c(c3)CCC4)CC2)cc1 (centres undefined)	1.2	-21	2*	58*	0.4
CCn1c(CNc2cccc(Cl)c2)nnc1SCc1ccccc1	0.7	33	0.8	56*	0.4
COc1ccc(Cl)cc1C(=O)N1CCN=C1SC	0.8	22	1	36	0.6
COc1ccccc1C(=O)O/N=C(\N)c1ccc(Cl)cc1	3*	-199	1.1	0	1
CC(=O)OCCn1c(=O)c2cc3c(=O)n(CCOC(C)=O)c(=O)c3cc2c1=O	1	0	0.8	-7	1.1
Cc1ccc(NC(=O)Cc2nnc(SCC(=O)c3ccc(Br)cc3)n2C)cc1Cl	0.9	12	0.8	-9	1.1
COc1ccccc1-c1nc(SCC(=O)O)n[nH]1	0.9	9	1	12	0.9
C=CCc1cccc2cc(C(=O)N3CCN(C(=O)c4ccco4)CC3)c(=O)oc12	2.3*	-125	1.3	-7	1.1
COC(=O)c1cc(Cl)c(NC(=O)/C=C/c2ccc(OC)c(OC)c2)cc1OC	0.9	15	1.4	11	0.9
CCN(CC)c1ccc(NC(=O)c2ccco2)cc1	0.9	6	0.9	31	0.7
CC(=O)Nc1ccc(S(=O)(=O)N(Cc2ccco2)CC2CCCO2)cc1 (centres undefined)	0.6	42	1.4	73*	0.3
c1ccc2c(N3CCCCCC3)nc(-c3ccncc3)nc2c1	0.2	80*	1.7	76*	0.2
Fc1cccc(NCc2cn3ccccc3n2)c1	0.7	32	1.3	78*	0.2
CSCCC(NC(=O)c1c(C)oc2c1CCCC2)C(=O)O (centres undefined)	1.1	-8	1.2	-17	1.2
O=C1[C@@H]2C(c3ccccc3Cl)=NO[C@@H]2C(=O)N1Cc1ccccc1	0.3	73*	1.2	99*	0
CCn1c(Cc2ccccc2)nnc1SCC(=O)Nc1ccc(N2CCOCC2)c(Cl)c1	0.4	58*	1.3	80*	0.2
C1=C(c2cccc3ccccc23)N2CCN=C2S1	0.8	25	0.7	32	0.7
O=C1c2ccccc2-c2onc3ccc(NCc4ccco4)c1c23	0.1	88*	0.8	55*	0.4
CCN(CC)S(=O)(=O)c1cccc(-c2nnc(SCC#N)n2Cc2ccccc2)c1	0.8	18	1.6	23	0.8
O=C(N/N=C\c1ccc(-c2ccccc2[N+](=O)[O-])o1)C1COc2cc3ccccc3cc2O1 (centres undefined)	0.5	53*	1.2	41	0.6
Cc1nc(NC(=O)c2ccccc2)sc1-c1csc(Nc2ccc(Cl)cc2Cl)n1	0.9	11	1.2	65*	0.3
C=CCOc1ccc(CNC(C)(C)C)cc1OC	0.9	11	1	25	0.7
CC1Oc2ccccc2N(CC(=O)NCCc2ccccc2)C1=O (centres undefined)	0.7	26	1.1	94*	0.1
Cc1nnc(SCCn2c(N3CCC(C)CC3)nc3c2c(=O)[nH]c(=O)n3C)s1	0.6	40	0.9	11	0.9
Cc1ccc(Cn2nnc3c(=O)[nH]c(C4CCN(S(=O)(=O)c5ccc(C)cc5)CC4)nc32)cc1	0	98*	1.4	78*	0.2
SMILES	CYP2C9 activ	CYP2C9 inh	PLAP act	CYP2C19 inh	CYP2C19 act
Cc1cc(C(=O)NCc2ccccc2F)cs1	1.1	-10	1.1	30	0.7
Cc1cccc(N2CCN(C(=O)c3ccc(N4CCCC4=O)cc3)CC2C)c1 (centres undefined)	0.7	29	1	56*	0.4
Cc1c(NC(=O)CSc2nnnn2-c2ccc(O)cc2)c(=O)n(-c2ccccc2)n1C	1.6	-59	1.1	10	0.9
CCn1c2ccccc2c2nnc(SCC(=O)Nc3cc(C)on3)nc21	0.9	7	1	12	0.9
Oc1ccc(/C=C/c2nc(-c3ccccc3O)n(-c3ccccc3)n2)cc1	0.5	49	1	-15	1.1
CCN1C(=O)c2cccc3c(S(=O)(=O)NCc4cccnc4)ccc1c23	0.8	20	0.8	2	1
NC(=O)c1nsnc1-c1ccccc1O	0.8	16	1.4	-4	1
Cn1c(NC(=O)c2cccnc2)nc2ccccc21	0.8	16	2*	25	0.8
CCN(CC)c1ccc(C(=O)OCC(=O)NC2CCCCC2C)cc1 (centres undefined)	1.3	-26	0.8	49	0.5
CCc1ccc(N2C(=O)C3ON(c4ccccc4)C(c4ccco4)C3C2=O)cc1 (centres undefined)	0.7	31	1.1	8	0.9
COC(=O)C1=C(C)N(c2ccc(F)cc2)C(=O)C1	1	3	1.1	60*	0.4
COc1ccc(C(C#N)C2(C)OCCO2)cc1OC (centres undefined)	0.7	27	1.1	14	0.9
COCCn1c(Cc2ccccc2)nnc1SCC(=O)NC(C)C	1.2	-16	1.1	0	1
O=C(c1ccco1)N1CCN(C(=O)C2Cc3ccccc3CN2S(=O)(=O)c2ccc(F)cc2)CC1 (centres undefined)	0.6	38	1.5	76*	0.2
COC(=O)c1sc(NC(=O)CSc2nncs2)c(C(=O)OC)c1C	0.3	66*	1.4	28	0.7
CCCCCOc1ccc(NC(=O)CCCC(=O)O)cc1	1	1	1.4	-6	1.1
CC(=O)N(CCO)Cc1cc2cc(C)cc(C)c2[nH]c1=O	0.9	8	1	1	1
CCOCCCNC(=O)c1ccc(NC(C)=O)cc1	1	-3	1.3	-8	1.1
CCc1nc(N2CCOCC2)c(C#N)c2c1COC(C)(C)C2	0.9	12	1.4	60*	0.4
O=C(c1ccc(Cl)cc1Cl)c1ncc(C(F)(F)F)cc1Cl	0.8	22	0.8	53*	0.5
Cc1ccc(S(=O)(=O)NC(=O)c2cc(C)n(CCCn3ccnc3)c2C)cc1	0.1	90*	1.6	54*	0.5
CCN1C(=O)/C(=C/N(C(C)=O)c2ccccc2)N(c2ccccc2)C1=S	0	95*	1.5	63*	0.4
CSc1ccc(NC(=O)N2CCN(c3nc4ccccc4s3)CC2)cc1	0.6	37	1	36	0.6
CSc1ccc(Cl)c(C(=O)OCC(=O)N2CCOCC2)c1	1.7	-67	1.2	51*	0.5
COc1ccc(N2C(=O)C(Cl)=C(N3CCCC(C)C3)C2=O)cc1 (centres undefined)	0.2	85*	0.9	84*	0.2
